# Bioassay records from PubChem.
# Only some compounds are listed: those with a hit (about 3.8% of all), similar ones and a draw of the others.
# HepG2 viability: qHTS for Inhibitors of TGF-b: Cytotox Counterscreen. HepG2 CAGA-GFP viability, ATP luminescence, 18 h. Potency, µM (doses to about 46.1 µM), hits mostly cytotoxic. AID 588856, 2011. actives 0.76% (n = 410,000)
#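 CellTiter-Glo luminescence gave cytotoxicity after 18 hours at 37 degrees C. The cells were HepG2 CAGA-GFP in 1% FBS DMEM, stimulated with 500 pg/mL TGF-beta after compound addition. %Activity was normalised to no-cell wells (complete cell-killing) and DMSO (no toxicity), and curves were fitted and classified.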
# HT1080 IDH1KD tx: qHTS for induction of synthetic lethality in tumor cells producing 2HG: qHTS for the HT-1080-IDH1KD cell line; Potency, µM (series often up to 46.1 µM), actives largely listed as cytotoxic; actives 2% (n = 360,000); HT-1080 IDH1 knockdown viability, ATP luminescence, 48 h
#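 Assay cells: HT-1080 with IDH1 knockdown, 750 per well, RPMI/5% FBS. Exposure: 48 h at 37 °C following 2 h pre-incubation. Read: CellTiter-Glo luminescence; fitted concentration-response, curve class assigned.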
# TGFb SMAD3 inh: qHTS for Inhibitors of TGF-b. HepG2 CAGA-GFP TGF-b/SMAD3 reporter, GFP fluorescence, 18 h; TGF-beta stimulated, 500 pg/mL final. Potency, µM (highest dose often 46.1 µM), actives largely listed as inhibitors. actives 1.2% (n = 410,000). AID 588855, 2011; further: nearly all actives have a fitted effect of over 65% in size
#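 Smad-responsive CAGA-GFP expression was quantified in HEPG2 cells exposed to compounds and 500 pg/mL final TGF-beta for 18 h at 37 degrees C; unstimulated wells defined full inhibition.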
# HT1080NT lethal: qHTS for induction of synthetic lethality in tumor cells producing 2HG: qHTS for the HT-1080-NT fibrosarcoma cell line; HT-1080-NT fibrosarcoma viability, CellTiter-Glo ATP luminescence, 48 h; Potency, µM (top dose mostly 46.1 µM), hits mostly cytotoxic; actives 1.6% (n = 360,000); AID 686970, 2013;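 further: NT is the 2HG producing partner of a matched IDH1 knockdown line; nearly all actives have a fitted effect of over 55% in size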
#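 Compounds were tested in concentration-response format on HT-1080-NT cells for 48 hours at 37 degrees C. Cell viability came from CellTiter-Glo luminescence; curves were classified by r2, response magnitude and activity.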
# ATXN2 expr inh: Primary qHTS for Inhibitors of ATXN expression; AID 1745845, 2022; actives 0.72% (n = 360,000); Potency, µM (series often up to 57 µM), actives largely listed as inhibitors; HEK-293 ATXN2-luciferase reporter, luminescence, 24 h; further: nearly all actives have a fitted effect of over 55% in size
#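 qHTS (up to 57 uM final) was run with 24 h compound exposure of reporter cells at 37 °C. Each well was multiplexed: SteadyGlo luminescence measured ATXN2-luciferase expression after a fluorogenic Gly-Phe-AFC viability readout (25 uM final).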
# ATXN viability: Viability Counterscreen for Primary qHTS for Inhibitors of ATXN expression | Potency, µM (doses to about 56.7 µM), most hits filed as cytotoxic | actives 0.49% (n = 400,000) | AID 651635, 2014 | S2 cells (HEK-293 line with an ATXN2-luciferase reporter) viability, CellTiter-Fluor protease fluorescence, 24 h; further: nearly all actives have a fitted effect of over 40% in size
# A number is an active result; n = inactive; u = inconclusive; x = no result shown; ! = not active in a repeat; [ ] = dose if it differs, or a comment. The call rests on the fitted dose curve; in most records, active means well fitted curve in the direction sought with a large enough effect; inconclusive means small, poorly fitted or top-dose-only effect, or another doubt; inactive means no such curve, though single readings can be large; an effect the other way counts as inactive or inconclusive.
SMILES,HepG2 viability,HT1080 IDH1KD tx,TGFb SMAD3 inh,HT1080NT lethal,ATXN2 expr inh,ATXN viability
FC(F)Sc1ccc(NC(=S)NCc2ccccc2)cc1,n,21µM,u,u,n[11.3 µM],n
CC(C)CNC(=O)c1coc(=O)c(Br)c1,n,11µM,14µM,u,x,x
CCn1cc(CNCc2cn(C)nc2-c2ccc(C3CCCCC3)cc2)cn1,n,21µM,u,15µM,n,n
Cc1ccc(N2CCN(C(=O)c3cc(-c4ccc(F)cc4)[nH]c3C)CC2C)cc1 (stereo not drawn),n,18.4µM,u,23.1µM,n,n
Cc1cccc2cc(CN(C(=O)c3ccc(-c4ccc(F)cc4)cc3)C3CC3)c(N3CCC(O)CC3)nc12,x,x,x,x,x,n
CC(=O)c1ccc(O)c(C(N)=O)c1,x,x,x,x,n,n
O=C(Nc1ccccc1)Nc1cc(OCC(F)(F)F)cc(OCC(F)(F)F)c1,11µM,7.3µM,u,6.5µM,n[11.3 µM],n
O=C1CSC(=S)N1Nc1ccccc1,n,5.8µM,n,u,u,n
O=C(Nc1ccc(OC(F)(F)F)cc1)Nc1cccc([N+](=O)[O-])c1,7.9µM,u,u,u,u,16µM
CC(=O)c1cccc(-c2ccnc3c2CC(C(=O)Nc2cccc(NS(C)(=O)=O)c2)O3)c1 (stereo not drawn),n,18µM,n,u,n,n
CCOc1ccc(NC(=S)NC23CC4CC(CC(C4)C2)C3)cc1,n,n,n,n,n,u
O=C(Nc1nnc(S(=O)(=O)N2CCCc3ccccc32)s1)c1cccc(Cl)c1,n,x,u,x,n,u
CCCCCOC(=O)Nc1nc(=O)n([C@@H]2O[C@H](C)[C@@H](O)[C@H]2O)cc1F,x,x,x,x,n,n
O=C(O)C1=CC(O)C(O)[C@H](O)C1 (stereo partly drawn),x,x,x,x,n,x
COCCCNC(=O)C1CCN(c2nc3ccc(Cl)cc3[nH]2)CC1,n,x,n,x,x,x
COc1ccccc1C(CNC(=O)c1ccc(-c2ccccc2Cl)o1)N1CCCC1 (stereo not drawn),n,20.6µM,u,u,u,n
O=C(O)COc1ccc(/C=N/NC(=O)COc2nsnc2N2CCOCC2)cc1,n,n,n,n,n,n
CCOC(=O)c1c(C)[nH]c(C)c1C(=O)COC(=O)/C=C/c1ccc(OC)cc1,n,15µM,n,u,n,u
O=C(/C(=C/O)N=Nc1ccc(Cl)cc1)c1ccncc1,n,21µM,u,u,n,n
COC(=O)C1=C(C)N(Cc2ccccc2)C(=NCc2cccc(C(F)(F)F)c2)N[C@H]1c1cccc(C(F)(F)F)c1,18µM,u,10µM,u,28µM,18µM
Cn1c2ccccc2c(=O)c2cc(C#Cc3ccc(N)cc3)ccc21,n,n,u,n,n,u
COc1ccc(C(C(=O)NCc2ccccc2)n2c(=O)c(-c3ccco3)nc3ccccc32)cc1 (stereo not drawn),x,21µM,x,u,x,x
CC(C)[C@H](NC(N)=O)C(=O)Nc1cccc([N+](=O)[O-])c1,n,n,0.63µM,n,n,n
CC(=O)O[C@H]1[C@H](O)[C@H](Oc2c(O)c(C)c3c4c2[C@@H](C)CC[C@@H]4[C@@H](C)C[C@H]3C=C(C)C)O[C@@H](C)[C@H]1O,n,u,11µM,u,u,u
Cc1ccc(NC(=O)c2nc[nH]c2C(=O)N2CCN(C(=O)OC(C)(C)C)CC2)cc1,n,n,n,n,n,n
SMILES,HepG2 viability,HT1080 IDH1KD tx,TGFb SMAD3 inh,HT1080NT lethal,ATXN2 expr inh,ATXN viability
COc1ccc(/C=N/NC(=O)c2cccnc2)cc1CSc1ccccn1,n,11.6µM,n,23.1µM,n,n
c1ccc(-c2nc3ccccc3[nH]2)nc1,n,n,n,n,n,n
CC(=O)CC1OC(=O)C(Br)=C1NCc1ccccc1 (stereo not drawn),7.9µM,0.89µM,10µM,3.5µM,u,x
C/C(=N/NC(=O)c1cccs1)c1ccc(NC(=O)COc2ccc(Cl)cc2Cl)cc1,n,n,n,n,13µM,11µM
CCOc1ccc(CCNC(=O)NCc2noc3ccc(C)cc23)cc1,n,x,n,x,n,n
C=CCc1cccc(/C=N/NC(=O)CCCNc2ccc(C)cc2)c1O,n,u,u,u,u,n
Oc1ccc(Cl)c2cccnc12,10µM,n,7.1µM,n,13µM!,u
O=C(N/N=C/c1cc(Cl)ccc1O)C(=O)Nc1ccccc1OC(F)(F)C(F)F,n,u,u,u,13µM,n
CC(C)OC(=O)c1ccc(NCc2cc(O)ccc2O)cc1,n,18.4µM,u,20.6µM,u,x
Cc1ccccc1Oc1ccccc1N,n,n,n,n,n,n
CC(NC(=O)CCc1nnc(-c2ccc(-c3ccccc3)cc2)o1)c1nc2ccccc2[nH]1 (stereo not drawn),n,n,n,n,3.8µM,n
CCOc1ccc(CCNC(=O)CCCc2nnc3n(C)c(=O)c4sccc4n23)cc1OCC,n,x,n,x,n,n
COc1ccc(/C=N/NC(=O)c2cc(OC)c(OC)c(OC)c2)cc1CN1CCc2cc(OC)c(OC)cc2C1C (stereo not drawn),n,13µM,u,u,n,n
Cc1cc(C)c2c(=O)cc(C(=O)Nc3ccc(S(=O)(=O)Nc4nc(C)cc(C)n4)cc3)oc2c1,n,x,n,x,n,n
CNC(C)C(=O)NC(C(=O)N1CCCC1C(=O)NNc1ccccc1)C(C)C (stereo not drawn),n,2.3µM,n,1.3µM,u,n
CCC(C)NC(=O)CSCc1nc(-c2ccc(C)cc2)oc1C (stereo not drawn),n,x,u,x,x,x
CCC1CCCCN1Cc1nc2c(c(=O)n(C)c(=O)n2C)n1Cc1c(F)cccc1Cl (stereo not drawn),n,x,n,x,x,x
Cc1ccc(-c2nnn3c2nc(NCC(C)c2ccccc2)c2ccccc23)cc1 (stereo not drawn),n,x,n,x,n,n
Cc1cc(C)nc(NN=C(c2ccccc2)c2ccccc2)n1,n,n,11µM,n,x,n
C[C@]12CCC(=O)C=C1CC[C@@H]1[C@H]2[C@@H](O)C[C@@]2(C)[C@H]1CC[C@]2(O)C(=O)CO,x,x,x,x,n,x
